# Experiments:
# Conditions in all cases: concentration: 1 μM, replicates: in singlicate; n = 1
# CDK2 = test system: CDK2
# CDK3 = test system: CDK3
# CDK4-cyclinD1 = test system: CDK4-cyclinD1
# CDK4-cyclinD3 = test system: CDK4-cyclinD3
# CDK4 = test system: CDK4
# CDK5 = test system: CDK5
# CDK7 = test system: CDK7
# CDK8 = test system: CDK8
# CDK9 = test system: CDK9
# CDKL1 = test system: CDKL1
# CDKL2 = test system: CDKL2
# CDKL3 = test system: CDKL3
# CDKL5 = test system: CDKL5
# CHEK1 = test system: CHEK1
# CHEK2 = test system: CHEK2
# CIT = test system: CIT
# CLK1 = test system: CLK1
# CLK2 = test system: CLK2
# CLK3 = test system: CLK3
# CLK4 = test system: CLK4
# 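Also: KINOMEscan kinase panel screen.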
Compound,%Inh (CDK2),%Inh (CDK3),%Inh (CDK4-cyclinD1),%Inh (CDK4-cyclinD3),%Inh (CDK4),%Inh (CDK5),%Inh (CDK7),%Inh (CDK8),%Inh (CDK9),%Inh (CDKL1),%Inh (CDKL2),%Inh (CDKL3),%Inh (CDKL5),%Inh (CHEK1),%Inh (CHEK2),%Inh (CIT),%Inh (CLK1),%Inh (CLK2),%Inh (CLK3),%Inh (CLK4)
CCc1nc(-c2cccc(C)c2)c(-c2ccnc(NC(=O)c3ccccc3)c2)s1,0%,0%,15%,6%,13%,21%,24%,1%,0%,0%,0%,0%,10%,0%,34%,42%,0%,0%,0%,16%
Clc1ccc(-c2cc(-c3c[nH]nc3-c3ccccn3)ccn2)cc1 [GW681251],22%,42%,7%,0%,0%,0%,0%,11%,0%,15%,11%,22%,0%,0%,0%,4%,13%,0%,4%,20%
COc1ccc(NC(=O)Nc2ccc(C)c(-c3ccc(C(=O)Nc4ccncc4)cc3)c2)cc1 [GSK1398475],0%,0%,0%,9%,7%,0%,0%,40%,0%,1%,30%,0%,0%,11%,0%,69%,28%,0%,4%,5%
Nc1nc(-c2ccccn2)c(-c2ccnc3ccccc23)s1 [GW548057],0%,5%,49%,0%,0%,0%,2%,56%,0%,12%,24%,0%,0%,0%,46%,6%,14%,16%,30%,40%
CSc1nn2c(=O)cc(N3CCOCC3)nc2n1Cc1cccc(Cl)c1Cl [GSK2347225],0%,6%,0%,0%,16%,9%,0%,0%,4%,0%,27%,0%,8%,15%,0%,35%,40%,0%,100%,12%
CN1c2ccc(-c3ccc(C(=O)NCCO)cc3)cc2-c2[nH]ncc2S1(=O)=O,2%,0%,20%,12%,0%,0%,32%,0%,0%,22%,0%,1%,0%,0%,65%,2%,44%,86%,25%,40%
Fc1cccc(COc2ccc(Nc3ncnc4sc(-c5ccc[nH]5)cc34)cc2Cl)c1 [GW707818],0%,10%,0%,11%,17%,0%,0%,31%,14%,6%,14%,0%,0%,7%,21%,27%,29%,8%,0%,100%
O=C(Nc1n[nH]c2nc(-c3ccco3)c(Br)cc12)c1ccc(CN2CCCC2)cc1.O=C(O)[C@H](O)[C@@H](O)C(=O)O [SB-742352],0%,0%,0%,0%,0%,0%,0%,0%,0%,24%,62%,0%,0%,0%,0%,0%,16%,12%,0%,8%
CS(=O)(=O)CCNCc1nc(-c2ccc3ncnc(Nc4ccc(OCc5cccc(F)c5)c(Cl)c4)c3c2)cs1.Cl [GW583340],0%,0%,0%,0%,34%,0%,0%,3%,10%,0%,2%,0%,0%,0%,0%,23%,33%,0%,12%,0%
Nc1nc(-c2ccc3c(N)n[nH]c3c2)cc(N2CCCCC2)n1 [GSK2228768],6%,17%,0%,0%,0%,0%,0%,0%,0%,20%,0%,0%,2%,0%,0%,18%,29%,0%,8%,19%
N#Cc1ccc(Oc2ccc(Nc3ncnc4cc[nH]c34)cc2Cl)cc1,6%,2%,11%,6%,0%,0%,27%,13%,17%,27%,15%,3%,14%,4%,19%,22%,25%,19%,3%,21%
O=C(Nc1ccccc1)Nc1ccc(Oc2ccc3nccn3n2)cc1,0%,1%,0%,0%,0%,0%,0%,23%,0%,36%,5%,0%,0%,0%,49%,3%,30%,0%,0%,0%
CCc1nc(-c2cccc(N(C)S(=O)(=O)c3ccccc3)c2)c(-c2ccnc(Nc3ccc(N4CCN(C(C)=O)CC4)nc3)n2)s1 [GSK1645895],0%,0%,0%,3%,0%,0%,0%,0%,15%,1%,47%,0%,4%,7%,0%,31%,25%,12%,27%,0%
FC(F)(F)c1cc(Nc2nccc(-c3c(-c4ccc(Cl)cc4)nn4ncccc34)n2)ccc1Cl [GW829351],0%,34%,0%,0%,0%,0%,0%,58%,0%,0%,28%,0%,0%,0%,4%,17%,0%,22%,0%,0%
Fc1cccc(COc2ccc(Nc3ncnc4cc[nH]c34)cc2Cl)c1,11%,6%,6%,10%,0%,21%,17%,8%,11%,2%,14%,11%,15%,10%,13%,19%,7%,16%,10%,0%
Cc1cccc(-c2nc(Nc3ccc4[nH]nnc4c3)c3ccccc3n2)n1 [GW867587],0%,15%,0%,0%,0%,0%,0%,30%,0%,0%,25%,0%,0%,0%,0%,15%,0%,0%,0%,0%
Cn1cc(-c2ccc3c(c2)CCN3C(=O)Cc2cccc(C(F)(F)F)c2)c2c(N)ncnc21 [GSK2606414],0%,0%,0%,0%,6%,0%,0%,34%,0%,0%,15%,0%,0%,19%,0%,11%,22%,0%,0%,19%
Nc1nc(-c2cccnc2)c(-c2ccnc3ccccc23)s1 [GW684083],0%,11%,16%,0%,41%,0%,0%,46%,0%,13%,20%,0%,0%,0%,11%,45%,14%,0%,100%,38%
Clc1cccc(-c2nc(Nc3ccncc3)c3ccccc3n2)c1 [GW873004],0%,0%,21%,0%,0%,0%,10%,50%,0%,30%,35%,13%,3%,0%,0%,57%,14%,0%,35%,52%
O=c1cc(N2CCOCC2)nc2n(Cc3cccc(Cl)c3)ccn12 [GSK2296823],0%,3%,0%,13%,0%,0%,0%,0%,0%,9%,26%,0%,4%,18%,0%,10%,47%,1%,20%,24%
